In PubChem BioAssay (NCATS):
Records with an inconclusive call do not appear. Activity calls are given as the source filed them. Unless noted, the call rests on the fitted dose curve.

Assays:
[1] = target: Glucocorticoid receptor (Homo sapiens) (UniProt P04150); test: qHTS assay for small molecule agonists of glucocorticoid receptor signaling (AID 588532; active means well fitted curve in the direction sought with a large enough effect in the signal ratio, with a control signal flat; the % refers to the signal ratio;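 further: 100% = dexamethasone at 0.1 µM and 0% = DMSO only wells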); details: HeLa MMTV-bla, beta-lactamase ratio, agonist, 18 h; hits give high values; percent of dexamethasone control, DMSO zero
Chain of Glucocorticoid receptor (Homo sapiens) (P04150 whole entry, looked up): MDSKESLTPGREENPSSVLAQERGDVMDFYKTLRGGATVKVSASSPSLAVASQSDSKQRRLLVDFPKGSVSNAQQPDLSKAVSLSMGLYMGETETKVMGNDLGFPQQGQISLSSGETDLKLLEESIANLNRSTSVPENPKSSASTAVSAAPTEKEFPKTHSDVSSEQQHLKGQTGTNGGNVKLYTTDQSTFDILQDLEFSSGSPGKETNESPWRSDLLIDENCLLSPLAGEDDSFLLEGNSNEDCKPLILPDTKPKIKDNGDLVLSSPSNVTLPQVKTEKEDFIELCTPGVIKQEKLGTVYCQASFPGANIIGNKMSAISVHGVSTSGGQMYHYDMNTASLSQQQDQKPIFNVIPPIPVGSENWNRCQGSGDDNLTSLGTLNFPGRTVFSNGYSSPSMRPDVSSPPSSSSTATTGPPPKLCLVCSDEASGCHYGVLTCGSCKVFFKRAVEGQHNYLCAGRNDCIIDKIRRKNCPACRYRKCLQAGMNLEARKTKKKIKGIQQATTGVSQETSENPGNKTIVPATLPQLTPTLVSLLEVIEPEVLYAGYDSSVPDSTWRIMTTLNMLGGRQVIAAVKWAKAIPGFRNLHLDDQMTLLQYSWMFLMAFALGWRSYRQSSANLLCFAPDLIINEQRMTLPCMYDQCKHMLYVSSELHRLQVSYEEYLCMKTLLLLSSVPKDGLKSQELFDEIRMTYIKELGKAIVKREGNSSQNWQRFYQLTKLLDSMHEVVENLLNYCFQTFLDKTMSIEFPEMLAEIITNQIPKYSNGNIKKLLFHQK
Procedure, shortened: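 Using MMTV-bla HeLa cells in medium with 1% stripped FBS and 25 mM HEPES, compounds were titrated and incubated overnight-length (18 h). Beta-lactamase cleavage of CCF4 was quantified by dual-emission fluorescence.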

[2] = target: Glucocorticoid receptor (Homo sapiens) (UniProt P04150); test: qHTS assay for small molecule antagonists of glucocorticoid receptor signaling (AID 588533; active means well fitted inhibition curve with a large enough effect in the signal ratio, with a control signal flat, not every such curve was filed as active; the % refers to the signal ratio;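 further: cells stimulated with 2 nM dexamethasone as agonist; on the % scale 0 is the no-effect control and ±100 the full control effect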); details: HeLa MMTV-bla, GRE beta-lactamase ratio, antagonist mode, 18 h; series mostly up to 76.8 µM
Procedure, shortened: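 Antagonist-mode qHTS: compound titrations added to GRE-bla HeLa cells, then dexamethasone 2 nM final; 18 h, 37 C. CCF4 FRET fluorescence normalized to dexamethasone and DMSO; IC50 from Hill fit.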

[3] = target: Peroxisome proliferator-activated receptor delta (Homo sapiens) (UniProt Q03181); test: qHTS assay for small molecule antagonists of peroxisome proliferator-activated receptor delta signaling (AID 588535; active means well fitted inhibition curve with a large enough effect in the signal ratio, with a control signal flat, not every such curve was filed as active; the % refers to the signal ratio); details: HEK293T PPARd-UAS-bla, beta-lactamase FRET ratio, 18 h; series mostly up to 76.7 µM
Chain of Peroxisome proliferator-activated receptor delta (Homo sapiens) (Q03181 whole entry, looked up): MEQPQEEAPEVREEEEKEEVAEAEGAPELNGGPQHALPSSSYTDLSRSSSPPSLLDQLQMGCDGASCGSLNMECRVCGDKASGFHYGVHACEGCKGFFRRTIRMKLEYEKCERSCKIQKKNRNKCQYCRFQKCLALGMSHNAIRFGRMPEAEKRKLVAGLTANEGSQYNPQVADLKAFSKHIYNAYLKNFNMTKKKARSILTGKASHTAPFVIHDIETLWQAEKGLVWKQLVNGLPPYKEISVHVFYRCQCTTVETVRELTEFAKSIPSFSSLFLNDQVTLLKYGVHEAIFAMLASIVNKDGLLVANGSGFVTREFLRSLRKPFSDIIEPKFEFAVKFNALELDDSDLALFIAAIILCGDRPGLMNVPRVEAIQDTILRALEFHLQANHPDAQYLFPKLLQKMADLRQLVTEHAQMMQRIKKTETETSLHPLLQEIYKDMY
Procedure, shortened: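 HEK293T PPAR-delta-UAS-bla cells, 4000/well, 2% charcoal/dextran FBS; 5 h 37 C; cpd titration; 18 h 37 C; CCF4 2 h RT; FI 460/530 nm; Hill fit → IC50, efficacy.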

[4] = target: Peroxisome proliferator-activated receptor gamma (Homo sapiens) (UniProt P37231); test: qHTS assay for small molecule agonists of peroxisome proliferator-activated receptor gamma signaling (AID 588536; active means well fitted curve in the direction sought with a large enough effect in the signal ratio, with a control signal flat, not every such curve was filed as active; the % refers to the signal ratio;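 further: 0% = DMSO basal wells and 100% = rosiglitazone at 2 µM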); details: HEK293 PPARg-UAS-bla, beta-lactamase ratio, 16 h, percent of rosiglitazone response, DMSO as zero; series mostly up to 76.7 µM
Chain of Peroxisome proliferator-activated receptor gamma (Homo sapiens) (P37231 whole entry, looked up): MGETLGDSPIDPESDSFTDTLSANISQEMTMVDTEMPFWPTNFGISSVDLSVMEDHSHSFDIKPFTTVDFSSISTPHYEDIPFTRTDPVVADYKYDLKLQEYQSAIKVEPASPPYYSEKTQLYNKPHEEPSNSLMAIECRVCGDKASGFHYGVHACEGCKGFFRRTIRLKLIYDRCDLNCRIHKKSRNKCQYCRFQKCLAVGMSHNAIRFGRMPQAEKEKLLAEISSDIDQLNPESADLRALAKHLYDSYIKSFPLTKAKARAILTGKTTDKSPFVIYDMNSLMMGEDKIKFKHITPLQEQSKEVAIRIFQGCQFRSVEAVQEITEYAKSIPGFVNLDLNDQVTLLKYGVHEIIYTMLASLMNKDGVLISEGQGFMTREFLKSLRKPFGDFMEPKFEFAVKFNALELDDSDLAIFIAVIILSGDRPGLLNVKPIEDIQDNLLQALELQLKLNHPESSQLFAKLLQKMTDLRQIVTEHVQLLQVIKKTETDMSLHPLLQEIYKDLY
Procedure, shortened: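 PPAR-gamma-UAS-bla HEK293 cells in medium with 1% charcoal/dextran-treated FBS were exposed to compounds for 16 h at 37 C. Beta-lactamase activity was read with CCF4 substrate (405 nm excitation, 460/530 nm emission).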

[5] = target: Peroxisome proliferator-activated receptor gamma (Homo sapiens) (UniProt P37231); test: qHTS assay for small molecule antagonists of peroxisome proliferator-activated receptor gamma signaling (AID 588537; active means well fitted inhibition curve with a large enough effect in the signal ratio, with a control signal flat, not every such curve was filed as active; the % refers to the signal ratio;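 further: reporter cells co-stimulated with 50 nM rosiglitazone agonist during compound treatment; % of control where 0% means no effect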); details: HEK293 PPARg-UAS-bla, beta-lactamase ratio, antagonist mode; series mostly up to 76.8 µM
Procedure, shortened: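 Antagonist mode, beta-lactamase reporter in HEK293; charcoal/dextran FBS 1%; 3000 cells/well, 37 C 6-6.5 h; cpd titration + rosiglitazone 50 nM final, 16 h 37 C; CCF4, 2 h RT; 460/530 nm; Hill fit → IC50, efficacy.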

[6] = qHTS assay for small molecule agonists of the antioxidant response element (ARE) signaling pathway (AID 651741; active means well fitted activation curve with a large enough effect in the signal ratio; the % refers to the signal ratio; further: % of control where 0% means no effect); details: HepG2 ARE-bla reporter, beta-lactamase FRET ratio, 16 h; series mostly up to 96 µM
Procedure, shortened: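 Quantitative HTS in HepG2 cells stably expressing an ARE-beta-lactamase reporter; 16 h compound exposure at 37 C, followed by 2 h room-temperature incubation with LiveBLAzer B/G FRET substrate and fluorescence measurement.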

[7] = target: Bile acid receptor (Homo sapiens) (UniProt Q96RI1); test: qHTS assay for small molecule antagonists of farnesoid X receptor signaling (AID 588526); details: HEK293T FXR-UAS-bla, beta-lactamase ratio, antagonist mode; series mostly up to 76.7 µM; further: on the % scale 0 is the no-effect control and ±100 the full control effect
Chain of Bile acid receptor (Homo sapiens) (Q96RI1 whole entry, looked up): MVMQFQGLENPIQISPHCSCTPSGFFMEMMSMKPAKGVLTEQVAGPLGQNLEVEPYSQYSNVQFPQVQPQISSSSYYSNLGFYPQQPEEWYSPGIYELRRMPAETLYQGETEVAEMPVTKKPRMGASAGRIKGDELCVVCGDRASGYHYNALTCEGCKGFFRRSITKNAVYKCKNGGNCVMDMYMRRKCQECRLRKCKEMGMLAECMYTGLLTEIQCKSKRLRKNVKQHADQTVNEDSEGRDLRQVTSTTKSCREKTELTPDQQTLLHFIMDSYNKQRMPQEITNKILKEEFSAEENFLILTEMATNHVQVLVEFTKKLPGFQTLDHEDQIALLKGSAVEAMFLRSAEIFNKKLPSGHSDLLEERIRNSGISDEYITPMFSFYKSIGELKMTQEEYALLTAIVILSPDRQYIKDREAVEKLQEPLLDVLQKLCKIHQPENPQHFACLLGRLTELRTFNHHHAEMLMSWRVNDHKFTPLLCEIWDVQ
Procedure, shortened: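 Beta-lactamase reporter antagonist mode: HEK293T FXR-UAS-bla cells, titrated compound, CDCA stimulation, 16 h 37 C, CCF4 dye 2 h RT. Data normalized to CDCA 50 uM and DMSO; Hill-fit IC50.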

[8] = qHTS assay for small molecule activators of the p53 signaling pathway (AID 651743; active means well fitted activation curve with a large enough effect in the signal ratio, not every such curve was filed as active; the % refers to the signal ratio; further: % of control where 0% means no effect); details: HCT-116 p53RE-bla, beta-lactamase FRET ratio, 16 h; activation: hits give high values
Procedure, shortened: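 Read-out is fluorescence intensity from the LiveBLAzer B/G FRET substrate, added for 2 hours at room temperature after HCT-116 p53RE-bla cells had been incubated with compounds for 16 hours at 37 C.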

O=C(O)c1cccc(C(=O)O)c1
inactive: activation [1] -2.7% | Potency [2] | Potency [3] | outcome [4] | Potency [5] | Potency [6]

COc1ccc(OC)c(OC)c1
inactive: Potency [7] | activation [1] 0.211% | outcome [4] | Potency [5] | Potency [6]

C[Si](C)(C)N[Si](C)(C)C
inactive: activation [1] -9.44% | Potency [2] | outcome [4] | activation [8] 1.4%
